Our source for the growth values is PubChem BioAssay (NCI).

Among the test systems are NCI-H23 lung; NCI-H226 lung; NCI-H322M lung; NCI-H460 lung; HOP-92 NSCLC; A549/ATCC NSCLC; COLO 205 colon; NCI-H522 lung; 786-0 renal.
Assay in all cases: NCI-60 one-dose screen, 48 h (100 = growth as untreated, 0 = no growth, -100 = all killed)
Common to all, as to settings: 10 µM

About 83,000 compounds went through this panel and 20% of them were active in at least one assay; those are over-represented in the sample as a whole.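 Note: values are percent growth. 100 is the growth of untreated cells, values between 100 and 0 indicate rising inhibition; between -100 and 0 indicates cell death.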 A number with no mark means an inactive call. The source made the active and inactive calls. How the source made its calls: active means growth percent below 10; inactive means the rest.

Take `COC(=O)c1cc2oc(/C=C3/SC(=S)N(N)C3=O)cc2n1Cc1ccccc1`: the growth in the assay with NCI-H23 lung was 58.4%; in the assay on NCI-H226 lung, 57%; with NCI-H322M lung it was 39.4%; in the assay with NCI-H460 lung, 40.5%; in the assay on HOP-92 NSCLC, -69% (active); in the assay with A549/ATCC NSCLC, 53.4%. The growth in the assay on COLO 205 colon is 75%.

Take `CC1(C)N=C(N)N=C(N)N1c1cccc(C#N)c1`: the growth was 75.2% with NCI-H23 lung; 67.9% in the assay on NCI-H226 lung; 64.6% in the assay with NCI-H322M lung; 22.3% in the assay on NCI-H460 lung; 65.6% in the assay with NCI-H522 lung; 29.4% with A549/ATCC NSCLC. The growth was 35.8% with 786-0 renal and 66.8% in the assay on COLO 205 colon.

On to `IC(I)I`, for which the growth is 102% with NCI-H23 lung; 100% in the assay with NCI-H226 lung; 102% in the assay with NCI-H322M lung; 109% with NCI-H460 lung; 119% in the assay on NCI-H522 lung; 102% in the assay on A549/ATCC NSCLC. Besides, the growth in the assay with 786-0 renal was 101%.

In the case of `CC(=O)Nc1cc2c(cc1Cl)Cc1cc(Cl)ccc1-2`, the growth is 77.1% in the assay with NCI-H23 lung; 83% in the assay on NCI-H226 lung; 96% in the assay with NCI-H322M lung; 95.9% in the assay with NCI-H460 lung; 79.6% in the assay on NCI-H522 lung; 112% with 786-0 renal. The growth in the assay on COLO 205 colon was 105%.

Consider `CCOc1ccccc1/C=N\N=C\c1ccccc1O`, for which the growth in the assay on NCI-H23 lung is 87.7%; in the assay with NCI-H226 lung, 104%; in the assay with NCI-H322M lung, 93.8%; in the assay with NCI-H460 lung, 107%; in the assay with NCI-H522 lung, 99.8%; in the assay on A549/ATCC NSCLC, 108%. Moreover, the growth with 786-0 renal is 106%; with COLO 205 colon it was 108%.

On to `Cc1ccc(-c2c3c(N)nc(-c4cccnc4)nc3nc3c2c(C)nn3-c2ccccc2)cc1`, for which the growth was 97.9% in the assay on NCI-H23 lung; 52.2% in the assay on NCI-H226 lung; 76.8% in the assay on NCI-H322M lung; 85% in the assay with NCI-H460 lung; 46.5% in the assay with HOP-92 NSCLC; 68.4% in the assay with A549/ATCC NSCLC. In addition, the values for the growth in the assay with 786-0 renal and in the assay with COLO 205 colon were 80.9% and 83.6%, respectively.

Consider `NC(N)=N/N=C(\c1ccccc1)C(O)c1ccccc1` (configuration not stated), for which the growth in the assay with NCI-H23 lung was 101%; in the assay on NCI-H226 lung, 96.1%; in the assay on NCI-H322M lung, 101%; with HOP-92 NSCLC it was 95%; in the assay on NCI-H522 lung, 82.5%; in the assay on A549/ATCC NSCLC it was 102%. Besides, the results for the growth with 786-0 renal and in the assay with COLO 205 colon were 98.3% and 101%, respectively.

As for `CC(=O)/C(=C/c1ccc(Br)cc1)C(=O)c1ccccc1`, the growth is 99.5% with NCI-H23 lung; 87.8% in the assay with NCI-H226 lung; 115% in the assay with NCI-H322M lung; 103% in the assay on NCI-H460 lung; 85.2% in the assay with NCI-H522 lung; 94% in the assay with A549/ATCC NSCLC. Further, the growth was 84.5% in the assay on 786-0 renal and 111% in the assay with COLO 205 colon.

Regarding `C[C@]12CC[C@@H]3c4ccc(O)cc4CC[C@H]3[C@@H]1CC[C@@H]2NS(=O)(=O)c1ccc(C(F)(F)F)cc1`, the growth in the assay with NCI-H23 lung was 56.4%; with NCI-H226 lung, 51.6%; in the assay on NCI-H322M lung it was 63.8%; in the assay with NCI-H460 lung, 3.9% (active); in the assay with A549/ATCC NSCLC, 23.5%; in the assay with 786-0 renal it was 57.4%.

For the molecule `COc1cc(-c2ccc[nH]2)[nH]c1/C=C1\N=C(C)C(C(=O)NC(C)C)=C1C`, the growth was 40.5% in the assay with NCI-H23 lung; 42.7% in the assay on NCI-H226 lung; 39.2% in the assay on NCI-H322M lung; 9.93% (active) with NCI-H460 lung; 13.4% in the assay with NCI-H522 lung; 14.7% in the assay with A549/ATCC NSCLC. Further, the growth was 8.09% (active) in the assay on 786-0 renal and 26.9% with COLO 205 colon.

Consider `CC(C)(C)c1ccc(S(=O)(=O)N[C@H]2CC[C@H]3[C@@H]4CCc5cc(O)ccc5[C@H]4CC[C@]23C)cc1`, for which the growth with NCI-H23 lung is 50.3%; in the assay with NCI-H226 lung, 55.7%; in the assay on NCI-H322M lung, 78.7%; with NCI-H460 lung it was 33.7%; in the assay on NCI-H522 lung, 31.8%; in the assay on A549/ATCC NSCLC, 28.5%. The growth with 786-0 renal is 49.6%; in the assay on COLO 205 colon it was 8.52% (active).

As to `O=C(CI)OCC(COC(=O)CI)OC(=O)CI`, the growth was 65.9% in the assay with NCI-H23 lung; 97.1% with NCI-H226 lung; 112% in the assay with NCI-H322M lung; 98.9% in the assay on NCI-H460 lung; 104% with A549/ATCC NSCLC; 45.9% in the assay with 786-0 renal. The growth with COLO 205 colon is 33.2%.

For the molecule `CN(C)c1ccc(/C=N/NC(=O)c2cccc3ccccc23)c(Cl)c1`, the growth in the assay with NCI-H23 lung was 1.31% (active); with NCI-H226 lung it was 61.2%; in the assay with NCI-H322M lung, 57.6%; in the assay with NCI-H460 lung, 19.2%; in the assay with NCI-H522 lung, 22.6%; in the assay on A549/ATCC NSCLC it was 26.8%. For the same molecule, the growth with 786-0 renal is 56.1%; in the assay on COLO 205 colon, 19.7%.

With `COc1ccc2nc3cc(Cl)ccc3c(NCCCNCCO)c2c1`, the growth with NCI-H23 lung was -21.7% (active); in the assay with NCI-H226 lung, -9.48% (active); in the assay on NCI-H322M lung, -22.6% (active); in the assay with NCI-H460 lung, -8.13% (active); with NCI-H522 lung, -86.5% (active); with 786-0 renal it was 6.46% (active).

`CCN1C(=O)CC(SC2CC(=O)N(CC)C2=O)C1=O` (configuration not stated): the growth in the assay with NCI-H23 lung is 95.9%; in the assay on NCI-H226 lung it was 104%; in the assay with NCI-H322M lung it was 110%; in the assay with NCI-H460 lung it was 109%; in the assay on NCI-H522 lung, 96.1%; in the assay with A549/ATCC NSCLC it was 104%. In addition, the growth in the assay on 786-0 renal was 101%; in the assay on COLO 205 colon, 81.4%.
